Test results reported in the supplement of paper PMC13380429.

Key:
[1] = test system: Vero E6 infected with SARS-CoV-2; experiment: morphology score (similarity to uninfected cells); higher = more like uninfected cells; conditions: 24 h
[2] = test system: Vero E6 infected with SARS-CoV-2; experiment: SARS-CoV-2 infection rate relative to infected DMSO; higher = more infection, active = 60 or less; conditions: 24 h

Structure (SMILES) | morphology score [1] | SARS-CoV-2 infection rate [2]
C[C@H](Nc1cc(-c2cnn(C)c2)cc(Nc2cnccn2)n1)c1ccc(F)cc1 (0.833333 µM) | -0.112 | 114% (inactive)
Clc1cccc(C(c2ccc3[nH]cnc3c2)n2ccnc2)c1 (stereo not given) [liarozole] (10 µM) | 0.138 | 98% (inactive)
CC1(C)CC(=O)C(C2C3=C(CC(C)(C)CC3=O)Oc3ccccc32)C(=O)C1 (stereo not given) (10 µM) | 0.28 | 98% (inactive)
NCCc1ccc(O)c(O)c1 [dopamine] (10 µM) | -0.112 | 100% (inactive)
CCOC(=O)C1=C(C)NC(=S)NC1c1cccc(O)c1 (stereo not given) [monastrol] (10 µM) | 0.0534 | 93% (inactive)
COc1ccc(C(=O)N2CCCc3cc(C4=NNC(=O)SC4C)ccc32)cc1OC (stereo not given) (0.833333 µM) | -0.177 | 109% (inactive)
NC(=O)c1ccc([N+](=O)[O-])cc1Cl [aklomide] (10 µM) | -0.229 | 114% (inactive)
O=C(NCc1ccncc1)C12CC3CC(C1)CC(c1ccc(Cl)cc1)(C3)C2 (10 µM) | 0.00848 | 97% (inactive)
CCN(CC)CCCCNc1ncc2cc(-c3cc(OC)cc(OC)c3)c(NC(=O)NC(C)(C)C)nc2n1 (0.833333 µM) | 0.13 | 107% (inactive)
N[C@@H](CCNCc1ccc(Cl)cc1)C(=O)N1CCCCC1 (10 µM) | -0.159 | 107% (inactive)
O=C(O[C@H]1CN2CCC1CC2)N(Cc1cc(F)c(F)c(F)c1)c1cccc(F)c1 [tarafenacin] (10 µM) | 0.371 | 74% (inactive)
CON(C)C(=O)[C@H](O)[C@H](Cc1ccccc1)NC(=O)c1cc2cc(Cl)ccc2[nH]1 (10 µM) | 0.109 | 109% (inactive)
CN[C@@H]1[C@@H](O[C@H]2O[C@H](CO)[C@@H](N)[C@H](O)[C@H]2O)O[C@H]2C[C@@H](N)[C@@H](O[C@H]3[C@H](O)[C@@H](O)[C@H](N)C[C@@H]3N)O[C@@H]2[C@@H]1O [apramycin] (10 µM) | 0.0655 | 98% (inactive)
CC1(C)OC(=O)NC1=O [dimethadione] (10 µM) | -0.0571 | 102% (inactive)
N#C/C(=C\c1ccc(O)c(O)c1)C(N)=O [tyrphostin-AG-99] (10 µM) | 0.0858 | 106% (inactive)
CCCCc1ccc(C(N)=O)nc1 [bupicomide] (10 µM) | -0.191 | 102% (inactive)
Oc1nc(O)c2nc(O)[nH]c2n1 [uric-acid] (10 µM) | -0.0319 | 106% (inactive)
O=C(O)CCCCC(CCSCc1ccccc1)SCc1ccccc1 (stereo not given) (10 µM) | 0.195 | 104% (inactive)
COc1cccc2c1C(=O)c1c(O)c3c(c(O)c1C2=O)C[C@@](O)(C(=O)CO)C[C@@H]3O[C@H]1C[C@H](N2CCO[C@H](OC)C2)[C@H](O)[C@H](C)O1 [nemorubicin] (0.833333 µM) | 0.0228 | 108% (inactive)
CC(CNC1CCCCC1)OC(=O)c1ccccc1 (stereo not given) [hexylcaine] (10 µM) | -0.0327 | 112% (inactive)
O=C(CN1CCN(C(=O)c2ccco2)CC1)Nc1cc(C(F)(F)F)ccc1Cl (10 µM) | 0.00654 | 103% (inactive)
CC1=C(C)C(=O)C(C(CCCCCC(=O)O)c2ccccc2)=C(C)C1=O (stereo not given) [seratrodast] (10 µM) | 0.0459 | 100% (inactive)
CC/C(=C(/CC)c1ccc(OP(=O)(O)O)cc1)c1ccc(OP(=O)(O)O)cc1 [fosfestrol] (10 µM) | 0.11 | 96% (inactive)
Cc1cc2c(C(N)=O)cccc2n1-c1nc2c(c(NCc3ccccc3)n1)COCC2 (10 µM) | -0.0618 | 116% (inactive)
C[C@H](Cc1ccc2c(c1)OC(C(=O)O)(C(=O)O)O2)NC[C@H](O)c1cccc(Cl)c1 (10 µM) | 0.159 | 93.5% (inactive)
C[N+]1([O-])[C@@H]2C[C@@H](OC(=O)[C@H](CO)c3ccccc3)C[C@H]1[C@@H]1O[C@@H]12 (stereo not given in full) [scopolamine-N-oxide] (10 µM) | 0.142 | 107% (inactive)
CC1CCN(C(c2ccc(F)cc2)c2ccc(C(C)C(=O)O)cc2-c2ccc(C(F)(F)F)cc2)CC1 (stereo not given) (10 µM) | 0.0608 | 106% (inactive)
CC(C)CCN1c2nc(Nc3cc(F)c(O)c(F)c3)ncc2N(C)C(=O)[C@@H]1C (0.833333 µM) | 0.164 | 106% (inactive)
Cc1c(N2C(=O)[C@@H]3[C@H](O)CCN3C2=O)ccc(C#N)c1Cl (10 µM) | 0.189 | 91.5% (inactive)
COc1ccccc1OC(=O)C(C)c1ccc(CC(C)C)cc1 (stereo not given) [metoxibutropate] (10 µM) | 0.217 | 101% (inactive)
